The values below come from PubChem BioAssay (EPA / NIEHS).

SMILES strings stand for the structures. Records with an inconclusive call do not appear. The source holds several records for some structures; these can differ, active in one and inactive in another. The source made the active and inactive calls. The calls were made as follows, unless noted: active = hit-call score of the fitted dose curve at least 0.9, where 1 is the maximum; inconclusive = response in the unintended direction; inactive = score below 0.9.

The target of test [1] is Cellular tumor antigen p53 (Homo sapiens) (UniProt P04637). Kind of test: TOX21_p53_BLA_p4_ratio: Tox21 HCT-116 p53 Agonism Beta-lactamase Assay, Ratio, Phase 4 (AID 2283601). In short, it runs like this:
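Signal is the blue/green (460nm/530nm) ratio of cleaved versus uncleaved CCF4-AM substrate, read after 2 h substrate loading. Cells were HCT116 carrying the p53-responsive beta-lactamase reporter, dosed 16 h at 37C, 5% CO2; CellTiter-Glo measured in parallel.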

Test [2] is described as follows: Tanguay_ZF_120hpf_MORT_legacy: (Legacy) Oregon State University Tanguay Lab 120 Hour Post-fertilization zebrafish Assay for Mortality (AID 2283633).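 As to AC50: fitted as increase in binary mortality versus DMSO negative control.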 In short, it runs like this: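 5D WT zebrafish, chorion removed 4 hpf; 1 embryo/well from 6 hpf; static exposure to 120 hpf, 28C, dark, sealed. Final DMSO 0.64%. Readout: binary mortality, brightfield, 24 + 120 hpf; DMSO as negative control.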

Test [3] in a line: Tanguay_ZF_120hpf_YSE_legacy: (Legacy) Oregon State University Tanguay Lab 120 Hour Post-fertilization zebrafish Assay for Yolk Sac Edema (AID 2283634).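 As to AC50: actives raise the incidence of yolk sac edema above the DMSO baseline.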 In short, it runs like this:
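Dechorionate (pronase, 4 hpf) → place one 6 hpf embryo per well → static compound exposure, sealed and foil-covered, 28C, to 120 hpf → record yolk sac edema as present or absent. Final DMSO 0.64%.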

The nature of test [4]: Tanguay_ZF_120hpf_AXIS_legacy: (Legacy) Oregon State University Tanguay Lab 120 Hour Post-fertilization zebrafish Assay for Body Axis Malformation (AID 2283635).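 As to AC50: potency for an increased fraction of larvae scored with body axis malformation.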 In short, it runs like this:
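Chorion is removed with pronase at 4 hpf, then single 6 hpf embryos are dosed (final DMSO 0.64%) and held statically at 28C in sealed, foil-covered plates. At 120 hpf body axis malformation is recorded as present or absent.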

Test [5] is described as follows: Tanguay_ZF_120hpf_EYE_legacy: (Legacy) Oregon State University Tanguay Lab 120 Hour Post-fertilization zebrafish Assay for Eye Malformation (AID 2283636). In a few lines:
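Read-out is binary presence or absence of eye malformation, scored by brightfield microscopy at 120 hpf. Single larvae were exposed from 6 hpf in embryo medium containing 0.64% DMSO, with DMSO as baseline.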

A short description of test [6]: Tanguay_ZF_120hpf_SNOU_legacy: (Legacy) Oregon State University Tanguay Lab 120 Hour Post-fertilization zebrafish Assay for Snout Malformation (AID 2283637). In short, it runs like this: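 Snout malformation read as a yes/no call on brightfield images of 120 hpf larvae (Tropical 5D strain). Static exposure began at 6 hpf on dechorionated embryos in 0.64% DMSO, with gain of signal analysed versus DMSO controls.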

A short description of test [7]: Tanguay_ZF_120hpf_JAW_legacy: (Legacy) Oregon State University Tanguay Lab 120 Hour Post-fertilization zebrafish Assay for Jaw Malformation (AID 2283638).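 As to AC50: active means more embryos with jaw malformation than DMSO controls.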 In a few lines: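 Steps: dechorionate 4 hpf embryos (pronase); plate 1/well at 6 hpf; add test chemical, 0.64% DMSO final; seal, cover, hold at 28C statically to 120 hpf; score jaw defect presence/absence microscopically. Dead embryos not scored.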

Test [8] can be described thus: Tanguay_ZF_120hpf_OTIC_legacy: (Legacy) Oregon State University Tanguay Lab 120 Hour Post-fertilization zebrafish Assay for Otic Vesicle Malformation (AID 2283639). In a few lines: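 Otic vesicle malformation is read as a yes/no morphology call at 120 hpf. Exposure is static at 28C with 0.64% (vol/vol) DMSO; embryos that die are excluded from non-mortality endpoints.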

Test [9] can be described thus: Tanguay_ZF_120hpf_PE_legacy: (Legacy) Oregon State University Tanguay Lab 120 Hour Post-fertilization zebrafish Assay for Pericardial Edema (AID 2283640).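 As to AC50: potency for increased incidence of pericardial edema versus DMSO baseline.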 In a few lines:
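Embryos from wild-type 5D adults were staged, then dosed in 0.64% DMSO. They were kept sealed in the dark at 28C until 120 hpf. Pericardial edema was then recorded as present or absent.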

A short description of test [10]: Tanguay_ZF_120hpf_BRAI_legacy: (Legacy) Oregon State University Tanguay Lab 120 Hour Post-fertilization zebrafish Assay for Brain Malformation (AID 2283641). In short, it runs like this:
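Wild-type 5D larvae, static waterborne exposure to 120 hpf, 28C, 0.64% v/v DMSO. Brightfield scoring of brain defects, binary; dead embryos excluded. Positive ctrl 5uM trimethyltin chloride.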

Test [11] is described as follows: Tanguay_ZF_120hpf_PFIN_legacy: (Legacy) Oregon State University Tanguay Lab 120 Hour Post-fertilization zebrafish Assay for Pectoral Fin Malformation (AID 2283648).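 Also: each larva judged yes or no for fin defect by brightfield with dead larvae skipped.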 In short, it runs like this:
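5D WT zebrafish; pronase dechorionation 4 hpf; 1 embryo/well at 6 hpf; static exposure to 120 hpf, 28C, sealed, foil-covered; final DMSO 0.64% v/v; 5 uM trimethyltin chloride positive control; fin defect scored yes/no.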

Test [12] in a line: Tanguay_ZF_120hpf_CFIN_legacy: (Legacy) Oregon State University Tanguay Lab 120 Hour Post-fertilization zebrafish Assay for Caudal Fin Malformation (AID 2283649). In a few lines: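 Binary presence or absence of caudal fin malformation at 120 hpf, read by brightfield microscopy, with DMSO as baseline. Larvae came from 5D wild-type embryos exposed statically from 6 hpf at 28C after pronase dechorionation.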

Test [13] can be described thus: Tanguay_ZF_120hpf_PIG_legacy: (Legacy) Oregon State University Tanguay Lab 120 Hour Post-fertilization zebrafish Assay for Pigmentation Malformation (AID 2283650). In a few lines:
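Pronase dechorionation at 4 hpf; embryos plated at 6 hpf, one per well; static exposure, sealed and foil-covered, 28C, to 120 hpf; pigmentation read by brightfield, binary; DMSO 0.64% baseline, 5uM trimethyltin chloride positive control.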

Test [14] can be described thus: Tanguay_ZF_120hpf_TRUN_legacy: (Legacy) Oregon State University Tanguay Lab 120 Hour Post-fertilization zebrafish Assay for Truncated Body (AID 2283655). In short, it runs like this:
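Truncated body is recorded as a binary endpoint at 120 hpf by brightfield imaging of wild-type 5D larvae. Exposure runs statically from 6 hpf at 28C with 0.64% DMSO; embryos dying earlier are not scored.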

Test [15] in a line: Tanguay_ZF_120hpf_NC_legacy: (Legacy) Oregon State University Tanguay Lab 120 Hour Post-fertilization zebrafish Assay for Notochord and Tail Malformation (AID 2283656). In short, it runs like this: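 Dechorionated 5D zebrafish, 1/well from 6 hpf; static exposure to 120 hpf, 28C, sealed, dark; final DMSO 0.64% v/v. NC scored binary (present/absent); dead embryos not scored. Fit vs DMSO baseline, gain direction.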

Test [16] can be described thus: Tanguay_ZF_120hpf_SOMI_legacy: (Legacy) Oregon State University Tanguay Lab 120 Hour Post-fertilization zebrafish Assay for Somite Malformation (AID 2283647). In short, it runs like this:
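Read-out: presence or absence of somite malformation in 120 hpf larvae, gain-of-signal relative to DMSO baseline. Embryos lacked chorion (pronase, 4 hpf) and were exposed statically from 6 hpf at 28C; dead larvae not scored.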

Test [17] in a line: Tanguay_ZF_120hpf_CIRC_legacy: (Legacy) Oregon State University Tanguay Lab 120 Hour Post-fertilization zebrafish Assay for Circulatory Malformation (AID 2283651). In a few lines:
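Using wild-type Tropical 5D zebrafish, we exposed dechorionated embryos from 6 to 120 hpf in embryo medium with 0.64% DMSO. Circulatory defects were scored as present or absent; 5uM trimethyltin chloride served as positive control.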

A short description of test [18]: Tanguay_ZF_120hpf_SWIM_legacy: (Legacy) Oregon State University Tanguay Lab 120 Hour Post-fertilization zebrafish Assay for Swim Bladder Malformation (AID 2283654).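 Also: swim bladder malformation in each larva scored yes or no under brightfield.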 In a few lines: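 Embryos lacking chorions were exposed individually and statically to test chemical from 6 to 120 hpf at 28C, with 0.64% DMSO as vehicle. At 120 hpf, swim bladder malformation was recorded as present or absent by brightfield microscopy.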

Read-out in test [19]: solute carrier (SLC22A6), SLC22A6 (gene 9356)
Kind of test: LTEA_HepaRG_SLC22A6: Life Technologies and Expression Analysis (LTEA) Assay for solute carrier (SLC22A6) using HepaRG (AID 2283653; active = hit-call score of the fitted dose curve at least 0.9, where 1 is the maximum; inactive = score below 0.9). The note with it: mRNA level, 48 h; actives raise or lower the signal. In a few lines: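 Read-out is SLC22A6 transcript level by qRT-PCR, normalised to three housekeeping genes and fitted for gain or loss relative to 0.5% DMSO vehicle. Human HepaRG cells received chemicals at up to 100 uM for 48 h.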

Sequence of Cellular tumor antigen p53 (Homo sapiens) (P04637 whole entry, looked up): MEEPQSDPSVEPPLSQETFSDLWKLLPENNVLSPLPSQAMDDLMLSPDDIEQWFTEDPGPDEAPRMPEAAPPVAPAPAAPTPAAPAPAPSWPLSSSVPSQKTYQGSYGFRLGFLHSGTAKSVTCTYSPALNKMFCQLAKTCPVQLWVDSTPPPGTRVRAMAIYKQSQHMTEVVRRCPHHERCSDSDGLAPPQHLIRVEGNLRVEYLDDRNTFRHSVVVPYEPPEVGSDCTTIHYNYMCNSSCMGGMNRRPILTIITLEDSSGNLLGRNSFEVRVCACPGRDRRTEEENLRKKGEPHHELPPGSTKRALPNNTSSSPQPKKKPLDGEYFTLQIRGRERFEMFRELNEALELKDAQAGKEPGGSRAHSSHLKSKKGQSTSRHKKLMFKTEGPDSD

Take `CC(C)C1(C)N=C(c2ncccc2C(=O)O)NC1=O` (centres undefined): the result in test [1], in test [2], in [3], in test [4], in [5] and in test [6] was inactive. Also, the compound was called inactive in test [7], in [8], in [9], in test [10], in [11] and in test [12]. For the same compound, the outcome in test [13], in [14] and in test [15] was inactive.
With `COc1cc(OC)nc(NC(=O)NS(=O)(=O)c2ncccc2OCC(F)(F)F)n1`, the outcome in [1], in test [2], in test [3], in test [4], in [5] and in [6] was inactive. Also, the compound was classed as inactive in test [7], in [8], in test [9], in test [10], in test [16] and in test [11]. In addition, the call in test [12], in test [13], in test [17], in test [18], in test [14] and in test [15] was inactive.
Take `COP(=S)(OC)SCn1nnc2ccccc2c1=O`: the AC50 in [1] is 43.5 µM (active); in test [4], 17.3 µM (active). The outcome in [1], in test [2], in test [3], in test [5], in test [6] and in [7] was inactive. In addition, the result in [8], in test [9], in test [10], in test [12], in test [13] and in [17] was inactive. In addition, the call in test [18] and in [15] was inactive.
Regarding `CCOP(=O)(OCC)Oc1nc(Cl)c(Cl)cc1Cl`, the AC50 was 61.7 µM (active) in [1] and 0.887 µM (active) in [2]. Also, the result in [3], in test [4], in test [5], in test [6], in test [7] and in test [8] was inactive. Moreover, the compound was classed as inactive in [9], in [10], in test [16], in test [11], in [12] and in test [13]. In addition, the compound was called inactive in test [17], in test [18], in test [14] and in test [15].
Take `CCCCC(C#N)(Cn1cncn1)c1ccc(Cl)cc1` (centres undefined): the result in [1], in test [2], in [8], in test [10], in [16] and in test [12] was inactive. For the same compound, the compound was called inactive in [13], in test [17], in [19], in [18] and in test [15]. In addition, the AC50 was 37.7 µM (active) in test [3]; 56 µM (active) in test [4]; 49.4 µM (active) in [5]; 48.6 µM (active) in [6]; 48 µM (active) in test [7]; 46.8 µM (active) in test [9]. Also, the AC50 was 24.1 µM (active) in [11] and 48 µM (active) in [14].
In the case of `C=CCOC(=O)C(C)(C)OC(=O)c1cc(-n2c(=O)cc(C(F)(F)F)n(C)c2=O)ccc1Cl`, the result in [1], in test [2], in test [3], in test [4], in [5] and in test [6] was inactive. Also, the compound was classed as inactive in [7], in test [9], in test [10], in [11], in [12] and in test [13]. In addition, the compound was classed as inactive in test [17] and in [14].
Turning to `CCCCOCN(C(=O)CCl)c1c(CC)cccc1CC`, in test [1], the AC50 is 66 µM (active). Moreover, the result in test [2], in test [3], in test [4], in test [5], in test [6] and in [7] was inactive. The result in test [8], in [9], in test [10], in [16], in [11] and in test [12] was inactive. The compound was called inactive in test [13], in test [14] and in test [15].
In the case of `Cc1c(COC(=O)[C@@H]2[C@H](/C=C(\Cl)C(F)(F)F)C2(C)C)cccc1-c1ccccc1`, the outcome in test [1], in [2], in test [3], in [4], in test [5] and in [6] was inactive. Moreover, the call in test [7], in [8], in test [9], in test [10], in [16] and in test [11] was inactive. Also, the result in test [12], in test [13], in test [17], in test [18], in [14] and in [15] was inactive.

In general, AC50 refers to the concentration giving half of the maximal activity seen.
